Experimental findings from PubChem BioAssay (NCI) are described below.

SMILES strings stand for the structures. The panel holds about 83,000 compounds, 20% with a hit somewhere; the sample as a whole holds those more often.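 Testing used 96-well plates and a 48-hour single-concentration exposure. Example: -40 means 40% of the starting cells died.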 Unmarked numbers belong to inactive results. Activity calls are given as the source filed them. Rule for the calls: active = growth percent below 10; inactive = the rest.

Holding throughout (experiment): NCI-60 one-dose screen, 48 h (100 = growth as untreated, 0 = no growth, -100 = all killed)
Holding throughout (conditions): 10 µM unless noted

Assay [1] concerns NCI-H23 lung.
In assay [2] the test system is NCI-H226 lung.
Assay [3] concerns NCI-H322M lung.
The subject of assay [4] is HOP-62 NSCLC.
Assay [5] concerns NCI-H460 lung.
In assay [6] the test system is HOP-92 NSCLC.
For assay [7], the system named is NCI-H522 lung.
Assay [8] has as its system A549/ATCC NSCLC.
For assay [9], the system named is 786-0 renal.
The subject of assay [10] is COLO 205 colon.

For the compound `Cc1nc2c(c(=O)[nH]1)C(c1ccccc1)c1ccc3ccccc3c1O2` (centres undefined), the growth in assay [1] was 50.4%; in [2] it was 62.5%; in assay [3] it was 59.1%; in [4] it was 20.2%; in assay [5], 20.5%; in assay [6], 24.7%. Also, the growth in assay [7] is -31.4% (active); in assay [8] it was 40.2%; in assay [9] it was 25%; in assay [10], 72.9%.

Take `COc1ccccc1N(C(C)=O)C1=C(Cl)C(=O)c2ccccc2C1=O`: the growth in assay [1] was -12.1% (active); in assay [2], 23.7%; in assay [3], 38%; in [4], 38.6%; in assay [5], 4.81% (active); in [6], -14.9% (active). For the same compound, the growth in assay [7] was -78% (active); in [9] it was 37.2%; in assay [10], -11.7% (active).

Consider `COc1ccccc1C(=O)Nc1cccc(NC(=O)c2ccoc2C)c1`, for which the growth in [1] was 47.5%; in [2] it was 70.7%; in assay [3], 59.5%; in assay [4], 49.5%; in [5], 13.9%; in assay [6] it was 47.2%. Moreover, the growth is 13.9% in [7], 28.2% in assay [8], 32.9% in assay [9] and 39.2% in assay [10].

With `CC(C)(C)n1cc(-c2ccnc(NCCNS(=O)(=O)c3ccc(O)cc3)c2)c(-c2cccc(O)c2)n1`, the growth in [1] is 98.6%; in assay [2] it was 102%; in assay [3], 105%; in assay [4] it was 101%; in assay [5], 104%; in assay [6] it was 102%. The growth in assay [7] is 94.8%; in assay [9], 103%; in assay [10], 91.9%.

For `[2H]C([2H])([2H])Oc1ccc(F)cc1/C=C/C(=O)/C=C(/C=C/c1cc(F)ccc1OC([2H])([2H])[2H])OB(F)F`, the growth was 76.6% in [1]; 109% in assay [2]; 108% in [3]; 97.8% in assay [4]; 95.5% in assay [5]; 99.7% in [6]. In addition, the growth was 18.9% in [7], 90.8% in assay [8], 86.3% in assay [9] and 57.6% in assay [10].

Consider `Cc1ccc(-c2nc3nc(-c4ccccc4)nc(N4CCCN(S(C)(=O)=O)CC4)c3o2)cc1`, for which the growth in assay [1] was 86.6%; in assay [2], 58.1%; in assay [3], 93.9%; in [4], 66.5%; in assay [5], 4.39% (active); in [6], 84.9%. Besides, the growth in [7] was 78.8%; in assay [9], 87.7%; in assay [10], 86.5%.

Turning to `CC[C@]12C=CCN3CC[C@@]4(c5ccc(OC)cc5N(C)[C@H]4[C@@](O)(C(=O)OC)[C@@H]1OC(=O)CCC[P+](c1ccccc1)(c1ccccc1)c1ccccc1)[C@@H]32`, the growth in assay [1] is -8.66% (active); in [2], 14%; in assay [3], 35.6%; in [4] it was 2.56% (active); in assay [5], 6.11% (active); in [6], -40% (active). The growth in assay [7] was -35.4% (active); in [8], 13.4%; in [9], 20.6%; in assay [10], -87.9% (active).

As for `Cc1ccc(C(=O)c2ccc(CC(=O)N=Nc3c(O)[nH]c4ccc(Br)cc34)n2C)cc1`, the growth in assay [1] was 76.1%; in assay [2], 77.9%; in assay [3] it was 92%; in assay [4], 89.6%; in [5], 104%; in assay [6] it was 106%. The growth in assay [7] is 84.1%; in assay [8] it was 87.2%; in assay [9], 97.6%; in assay [10], 106%.

Consider `COc1ccc(C(=S)N2CCN(c3ccc(Cl)cc3)CC2)cc1`, for which the growth in assay [1] was 101%; in assay [2], 96%; in [3] it was 89.3%; in [4], 97.8%; in [5], 105%; in assay [6], 89.9%. Also, the growth was 75.6% in assay [7], 84% in assay [8], 92.5% in assay [9] and 103% in [10].

Regarding `Nc1nc(N)c2c(n1)NC(c1cccc(Nc3ccnc4cc(C(F)(F)F)ccc34)c1)CC(c1ccc(Br)cc1)=N2` (centres undefined), the growth is 66.3% in assay [1]; 93.9% in [2]; 96.1% in assay [3]; 58.2% in assay [4]; 29.9% in assay [5]; 42.8% in [6]. The growth in assay [7] is 48.8%; in assay [8], 45.9%; in assay [9], 68.9%; in [10], 34%.

As for `CC(C)(C)n1cc(-c2ccnc(NCCCNS(=O)(=O)c3cccc4ccccc34)c2)c(-c2cccc(F)c2)n1`, the growth was 68.3% in [1]; 85.6% in [2]; 92.9% in assay [3]; 92.2% in assay [4]; 73.3% in [5]; 46.8% in [6]. Further, the growth in assay [7] was 80.5%; in assay [8] it was 73.4%; in assay [9], 71.2%; in [10], 68.8%.

Regarding `CO[C@H]1CC(=O)n2c3ccccc3c3c4c(c5c6ccccc6n1c5c32)C(=O)NC4=O`, the growth is 63.3% in assay [1]; 52.1% in assay [2]; 63.5% in assay [3]; 54.4% in assay [4]; 29.1% in [5]; 86.1% in [6]. In addition, the growth in assay [7] was 58.9%; in assay [8] it was 57%; in [9], 97.4%; in [10] it was 42%.

Take `COc1ccc(Cn2cc3c(c2-c2ccccc2)CCc2cnoc2-3)cc1`: the growth is 27.2% in assay [1]; 43.6% in assay [2]; 70.2% in assay [3]; 30.1% in assay [4]; 2.53% (active) in assay [5]; 52.2% in assay [6]. Besides, the growth in [7] is 12.1%; in [8] it was 20.5%; in assay [9], 19.4%; in assay [10] it was -30.1% (active).

With `COc1ccc2cc(-c3ccnc4c(N=Nc5ccc(Cl)cc5)c(N)nn34)ccc2c1`, the growth is 108% in assay [1]; 90.2% in [2]; 102% in [3]; 94.4% in assay [4]; 100% in assay [5]; 98.7% in assay [6]. For the same compound, the growth is 95.6% in assay [7], 81.9% in [8], 106% in assay [9] and 110% in [10].

In the case of `CCc1n(Cc2ccc3ccccc3n2)cc[n+]1Cc1ccc2ccccc2n1`, the growth is 16% in assay [1]; 48.4% in [2]; 73.1% in assay [3]; 40.9% in [4]; 34.8% in [5]; -3.51% (active) in assay [7]. The growth in [8] is 57.4%; in assay [9] it was 77.6%; in assay [10] it was -38.9% (active).

Regarding `C=C1C(=O)O[C@H]2[C@H]1CC/C(CNC(=O)c1c[nH]c3ccc(F)cc13)=C\CC[C@@]1(C)O[C@@H]21`, the growth in [1] is 14.2%; in assay [2], 25.9%; in assay [3], 82.9%; in [4] it was 70.6%; in [5], 85.7%; in assay [7], -73.9% (active). For the same compound, the growth was 46.6% in [8], -59.5% (active) in [9] and -78.6% (active) in assay [10].

`COC(=O)/C=C1/SC(=Nc2ccc([N+](=O)[O-])cc2)N(CCc2c[nH]c3ccc(O)cc23)C1=O`: the growth in [1] was 64.9%; in assay [2] it was 86.1%; in assay [3], 87.5%; in assay [4] it was 27.5%; in assay [5], 17.4%; in assay [6], 27.3%. In addition, the values for the growth in assay [7], in [9] and in assay [10] were 57.4%, 44.2% and 78.1%, respectively.
